The source of these data is PubChem BioAssay (Tox21).

Values joined by “and” are separate entries in the source; they are usually repeats but may differ in a detail not shown here. Equal values may be shown once. Results filed as inconclusive are left out. A call without a number means that no potency is given here. Some structures have more than one record in an assay (separate samples or runs), and their calls can disagree. Active and inactive are the calls of the source. Unless noted, the call rests on the fitted dose curve.

Chain of Muscarinic acetylcholine receptor M1 (Homo sapiens) (P11229 whole entry, looked up): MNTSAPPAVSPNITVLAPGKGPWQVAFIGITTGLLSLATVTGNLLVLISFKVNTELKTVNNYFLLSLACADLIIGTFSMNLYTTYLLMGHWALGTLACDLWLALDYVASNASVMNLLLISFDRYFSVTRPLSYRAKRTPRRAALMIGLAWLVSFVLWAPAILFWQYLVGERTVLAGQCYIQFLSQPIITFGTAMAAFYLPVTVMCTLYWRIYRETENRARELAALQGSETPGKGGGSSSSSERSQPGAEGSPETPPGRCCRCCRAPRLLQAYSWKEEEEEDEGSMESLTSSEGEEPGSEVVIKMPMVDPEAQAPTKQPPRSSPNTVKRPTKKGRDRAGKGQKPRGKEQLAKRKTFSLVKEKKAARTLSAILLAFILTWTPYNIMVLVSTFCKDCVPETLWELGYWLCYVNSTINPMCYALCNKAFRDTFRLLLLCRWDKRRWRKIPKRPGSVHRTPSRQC
Chain of 5-hydroxytryptamine receptor 2A (Homo sapiens) (P28223 whole entry, looked up): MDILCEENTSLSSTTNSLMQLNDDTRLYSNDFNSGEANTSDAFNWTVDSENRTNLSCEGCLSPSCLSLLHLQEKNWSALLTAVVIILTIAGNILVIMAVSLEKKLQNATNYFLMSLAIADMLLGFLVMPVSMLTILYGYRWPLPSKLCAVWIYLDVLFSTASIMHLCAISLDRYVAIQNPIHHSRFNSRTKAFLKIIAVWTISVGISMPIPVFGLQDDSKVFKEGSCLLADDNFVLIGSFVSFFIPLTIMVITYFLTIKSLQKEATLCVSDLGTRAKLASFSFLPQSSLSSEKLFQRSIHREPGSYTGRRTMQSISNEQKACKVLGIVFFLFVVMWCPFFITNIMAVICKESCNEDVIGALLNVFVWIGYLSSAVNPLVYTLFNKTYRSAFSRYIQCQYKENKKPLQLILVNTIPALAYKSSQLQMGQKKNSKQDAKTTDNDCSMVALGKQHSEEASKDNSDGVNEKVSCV

Test system in the first assay: not listed separately
In words: p53 small molecule agonists, cell-based qHTS assay (AID 1963582; active means well fitted activation curve with a large enough effect in the signal ratio in the repeat runs, not every such curve was filed as active; the % refers to the signal ratio; further: potency means the concentration at half of the fitted maximal effect). The note with it: HCT-116 p53RE-bla reporter, beta-lactamase FRET ratio, 16 h; series mostly up to 66 µM; activation: at the top concentration. Summed up:
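p53RE-bla beta-lactamase reporter cells rested 5 h at 37 C/5% CO2, then received compounds in DMSO by pin transfer and were incubated 16 h at 37 C. LiveBLAzer B/G FRET substrate was loaded for 2 h at room temperature before fluorescence reading.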
Regarding `CC(=O)O[C@]1(C(C)=O)CC[C@H]2[C@@H]3C[C@H](C)C4=CC(=O)CC[C@]4(C)[C@H]3CC[C@@]21C`, the “activation” value is 0.604% (inactive).
On to `COC(=O)c1ccc(O)cc1`, for which the Potency entry was “inactive”.
On to `O=c1[nH]cc(F)c(=O)[nH]1`, for which the Potency was 2.63 µM (active) and 7.93 µM (active).
Regarding `COc1ccc(Cl)cc1C(=O)NCCc1ccc(S(=O)(=O)NC(=O)NC2CCCCC2)cc1`, the “activation” value is -3.25% [at 30.3 µM] (inactive).
Turning to `C[C@H]1C[C@H]2[C@@H]3CCC4=CC(=O)C=C[C@]4(C)[C@@]3(F)[C@@H](O)C[C@]2(C)[C@@]1(O)C(=O)CO`, the Potency result was “inactive”.
For `CC(=O)O[C@]1(C(C)=O)CC[C@H]2[C@@H]3C=C(Cl)C4=CC(=O)CC[C@]4(C)[C@H]3CC[C@@]21C`, the “activation” value was -3.58% [at 30.3 µM] (inactive).
`CC1(C)S[C@@H]2[C@H](NC(=O)[C@H](N)c3ccccc3)C(=O)N2[C@H]1C(=O)O`: the Potency entry is “inactive”.
Same read-out and setting: with `CC(C)(C)NC(=O)[C@H]1CC[C@H]2[C@@H]3CC[C@H]4NC(=O)C=C[C@]4(C)[C@H]3CC[C@]12C` the entry was “inactive”.
Turning to `Cn1c(=O)c2[nH]cnc2n(C)c1=O`, the Potency entry is “inactive”.
As for `NC(=O)c1ccccc1O`, the Potency entry is “inactive”.
For the compound `C[C@]12CCC(=O)C=C1CC[C@@H]1[C@@H]2C(=O)C[C@@]2(C)[C@H]1CC[C@]2(O)C(=O)CO`, the Potency entry is “inactive”.
In the case of `Nc1c2c(nc3ccccc13)CCCC2`, the Potency result is “inactive”.
On to `C[C@H]1C[C@@H]2[C@H]([C@@H](O)C[C@@]3(C)[C@H]2CC[C@]3(O)C(=O)CO)[C@@]2(C)C=CC(=O)C=C12`, for which the Potency result was “inactive”.
In the case of `CCOC(N)=O`, the Potency result was “inactive”.
As to `NC(=O)NO`, the Potency result was “inactive”.
For the compound `CN1C(C(=O)Nc2ccccn2)=C(O)c2ccccc2S1(=O)=O`, the Potency entry was “inactive”.
For the compound `COCCc1ccc(OCC(O)CNC(C)C)cc1` (stereo unspecified), the Potency entry is “inactive”.
With `CCN(CC)CCOC(=O)c1ccc(N)cc1`, the Potency entry was “inactive”.
As for `CC(C)Cc1ccc(C(C)C(=O)O)cc1` (stereo unspecified), the Potency entry is “inactive”.
On to `O=c1c(-c2ccc(O)cc2)coc2cc(O)cc(O)c12`, for which the “activation” value is 6.58% [at 30.3 µM] (inactive).
Regarding `CCc1ccc(CCOc2ccc(CC3SC(=O)NC3=O)cc2)nc1` (stereo unspecified), the “activation” value is -6.21% (inactive).
On to `Cc1nnc(NS(=O)(=O)c2ccc(N)cc2)s1`, for which the Potency result is “inactive”.

The next assay addresses 5-hydroxytryptamine receptor 2A (Homo sapiens) (UniProt P28223). In words: 5-hydroxytryptamine receptor 2A (HTR2A) small molecule antagonists, cell-based qHTS assay (AID 1963586). Further: nearly all actives have a fitted effect of over 45% in size. Particulars: HTR2A-CHO cells, DOI-induced calcium flux, fluorescence; series mostly up to 61.5 µM; activity, negative = inhibition: at the top concentration. Summed up: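 Antagonist-mode intracellular calcium assay: DOI (4 nM) added after 5 min compound pre-incubation at room temperature to dye-loaded HTR2A-CHO cells. Fluorescence followed for 3 min, sampled every second.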
(In general: qHTS replaces the single test concentration by a dilution series.)
Consider `CC(=O)CC(C)(C)O`, for which the Potency result is “inactive”.
Regarding `CC(=O)OC/C=C(C)/C=C/C=C(C)/C=C/C1=C(C)CCCC1(C)C`, the Potency result was “inactive”.
Consider `CCCCCCCCCCN`, for which the Potency result is “inactive”.
Take `CCCCN(CCCC)CCCC`: the Potency entry was “inactive”.
Same read-out and setting: with `CCCCCCC(C)O` (stereo unspecified) the entry was “inactive”.
With `O=[Se](O)O`, the activity, negative = inhibition is 3.34% [at 12.7 µM] (inactive).
On to `Cc1ccc(S(=O)(=O)NCl)cc1`, for which the Potency result was “inactive”.
Take `CCC(C)C=O` (stereo unspecified): the Potency result is “inactive”.
In the case of `CC(C)[N+](C)(CCOC(=O)C1c2ccccc2Oc2ccccc21)C(C)C`, the Potency result is “inactive”.
Regarding `CCCCC/C=C\C/C=C\CCCCCCCC(=O)O`, the Potency result is “inactive”.
On to `CCCc1c(OCCCCc2nn[nH]n2)ccc(C(C)=O)c1O`, for which the “activity, negative = inhibition” value is 4.61% [at 28.5 µM] (inactive).
On to `CC(=O)c1ccc(O)cc1`, for which the Potency entry was “inactive”.
As to `CC(C)CC(C)CC(O)CC(C)C` (stereo unspecified), the Potency result is “inactive”.
Take `CC(=O)Nc1ccc(C(=O)O)cc1`: the Potency result is “inactive”.
`C=CCNC(N)=S`: the Potency result is “inactive”.
Take `CC(=O)Nc1ccc(C(=O)CCl)cc1`: the Potency result is “inactive”.
Consider `O=C(O)CN(CC(=O)O)CC(=O)O`, for which the Potency entry is “inactive”.
Still for that read-out and setting: with `O=CCCCC=O` the entry was “inactive”.

A further assay shares this target. In words: 5-hydroxytryptamine receptor 2A (HTR2A) small molecule agonists, cell-based qHTS assay (AID 1963587). Further: nearly all actives have a fitted effect of over 30% in size. Further: potency means the concentration at half of the fitted maximal effect. Particulars: HTR2A-CHO cells, calcium flux fluorescence, agonist mode; series mostly up to 76.8 µM; activation: at the top concentration. The procedure, abridged: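 CHO cells stably expressing human HTR2A, plated 18 h, loaded with calcium dye 1 h at 37 C. Agonist mode: compounds added and intracellular calcium fluorescence recorded kinetically for 2 min at 1 sec intervals.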
Regarding `CC(=O)CC(C)(C)O`, the Potency result was “inactive”.
As to `CC(=O)OC/C=C(C)/C=C/C=C(C)/C=C/C1=C(C)CCCC1(C)C`, the Potency result was “inactive”.
Take `CCCCCCCCCCN`: the “activation” value was 13% (inactive).
As to `CCCCN(CCCC)CCCC`, the Potency result was “inactive”.
Consider `CCCCCCC(C)O` (stereo unspecified), for which the Potency result was “inactive”.
Take `O=[Se](O)O`: the Potency is 19.5 µM (active) and the activation was -0.26% [at 15.9 µM] (inactive).
As for `Cc1ccc(S(=O)(=O)NCl)cc1`, the Potency entry is “inactive”.
Take `CCC(C)C=O` (stereo unspecified): the Potency result was “inactive”.
`CC(C)[N+](C)(CCOC(=O)C1c2ccccc2Oc2ccccc21)C(C)C`: the Potency result was “inactive”.
As to `CCCCC/C=C\C/C=C\CCCCCCCC(=O)O`, the Potency result was “inactive”.
Still for that read-out and setting: with `CCCc1c(OCCCCc2nn[nH]n2)ccc(C(C)=O)c1O` the entry was “inactive”; with `CC(=O)c1ccc(O)cc1`, “inactive”.
As to `CC(C)CC(C)CC(O)CC(C)C` (stereo unspecified), the Potency result was “inactive”.
Turning to `CC(=O)Nc1ccc(C(=O)O)cc1`, the Potency entry is “inactive”.
On to `C=CCNC(N)=S`, for which the Potency result is “inactive”.
For `CC(=O)Nc1ccc(C(=O)CCl)cc1`, the Potency entry was “inactive”.
As for `O=C(O)CN(CC(=O)O)CC(=O)O`, the Potency entry was “inactive”.
For the compound `O=CCCCC=O`, the Potency entry was “inactive”.

For a further assay, the target named is Muscarinic acetylcholine receptor M1 (Homo sapiens) (UniProt P11229). In words: Cholinergic receptor muscarinic 1 (CHRM1) small molecule antagonists, cell-based qHTS assay (AID 1963588). Further: nearly all actives have a fitted effect of over 40% in size. The note with it: CHRM1-CHO antagonist mode, calcium flux fluorescence; series mostly up to 61.5 µM; activity, negative = inhibition: at the top concentration. Summed up:
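CHRM1-CHO calcium-flux assay, antagonist mode. Cells were seeded 18 h, dye-loaded 1 h at 37 C and given compound for 5 min at RT, then acetylcholine was added at 50nM. FDSS fluorescence was read 3 min; 15 concentrations, three runs.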
As to `CC(=O)CC(C)(C)O`, the Potency entry is “inactive”.
Still for that read-out and setting: next, `CC(=O)OC/C=C(C)/C=C/C=C(C)/C=C/C1=C(C)CCCC1(C)C`: “inactive”; `CCCCCCCCCCN`: “inactive”; `CCCCN(CCCC)CCCC`: “inactive”.
On to `CCCCCCC(C)O` (stereo unspecified), for which the Potency entry was “inactive”.
For the compound `Cc1ccc(S(=O)(=O)NCl)cc1`, the Potency entry was “inactive”.
Still for that read-out and setting: next, `CCC(C)C=O` (stereo unspecified): “inactive”.
With `CC(C)[N+](C)(CCOC(=O)C1c2ccccc2Oc2ccccc21)C(C)C`, the “activity, negative = inhibition” value is -88.3% (inactive).
Turning to `CCCCC/C=C\C/C=C\CCCCCCCC(=O)O`, the Potency entry was “inactive”.
`CCCc1c(OCCCCc2nn[nH]n2)ccc(C(C)=O)c1O`: the Potency entry is “inactive”.
In the case of `CC(=O)c1ccc(O)cc1`, the Potency entry is “inactive”.
With `CC(C)CC(C)CC(O)CC(C)C` (stereo unspecified), the Potency entry is “inactive”.
Take `CC(=O)Nc1ccc(C(=O)O)cc1`: the Potency entry was “inactive”.
Consider `C=CCNC(N)=S`, for which the “activity, negative = inhibition” value was -1.41% [at 28.3 µM] (inactive).
As to `CC(=O)Nc1ccc(C(=O)CCl)cc1`, the Potency entry is “inactive”.
Consider `O=C(O)CN(CC(=O)O)CC(=O)O`, for which the Potency entry was “inactive”.
Take `O=CCCCC=O`: the Potency result was “inactive”.
